Screens (PubChem)
This is one part of a sample in which hits are shown more often than they occur.
DUX4 txn inh: DUX4-mediated transcription inhibition | 293T-iDUX4 ZSCAN4-Gaussia luciferase reporter, 24 h; stronger effect = lower value | activity change, negative = inhibition, % (no concentration beside the values) | hit rate 0.8% among 37,000 | AID 1224904;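 active means mean inhibition of at least 10% in the main channel, exceeding the control channel by a set limit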
Of the large screens only hits and unclear results are named; the others gave an inactive call.

CC=Cc1ccc2n(c1=O)C[C@H]1[C@H](CO)[C@@H](C(=O)NCc3ccc(F)cc3)[C@@H]2N1S(C)(=O)=O (mixture of isomers)	none
CCC(=O)N1CC[C@@H]2[C@H](CO)Nc3ccc(C#Cc4ccc(OC)cc4)cc3[C@@H]21	none
CN(C)C(=O)c1cccc(-c2ccc(C3[C@@H]4CN(S(=O)(=O)c5cccc(Cl)c5)C[C@H]3N4)cc2)c1 (some centres undefined)	DUX4 txn inh -28
O=C(C[C@H]1CC[C@@H](NC(=O)c2ccc3c(c2)OCO3)[C@@H](CO)O1)NCc1ccc(Oc2ccccc2)cc1	DUX4 txn inh -45
COc1cccc(-c2ccc(C3[C@@H]4CN(S(=O)(=O)c5cccc(Cl)c5)C[C@H]3N4)cc2)c1 (some centres undefined)	none
COCC(=O)N1[C@H](C#N)[C@H](c2ccccc2-c2ccccc2F)[C@@H]1CO	none
O=C(Cc1ccccc1)N1CC[C@@H]2[C@H]1c1cc(-c3ccc(F)cc3)ccc1N[C@@H]2CO	DUX4 txn inh -24
COCC(=O)N1CC[C@@H]2[C@H]1c1cc(-c3ccc(C#N)cc3)ccc1N[C@@H]2CO	DUX4 txn inh -34
COc1ccc(NC(=O)Nc2ccc3c(c2)C(=O)N([C@H](C)CO)C[C@H](C)[C@@H](CN(C)S(=O)(=O)c2cn(C)cn2)O3)cc1	none
COc1ccc2c3c(n(C)c2c1)[C@@H](CO)N(C(=O)c1ccccc1)CC31CCN(CC2CC2)CC1	none
O=S(=O)(c1cccs1)N1CCCCN2[C@H](C1)[C@H](c1ccc(Br)cc1)[C@@H]2CO	none
CN1c2ccc(Br)cc2[C@H]2[C@H](CCN2C(=O)c2cccc(F)c2)[C@H]1CO	none
N#Cc1ccc(-c2ccc([C@@H]3[C@H](CO)N4C(=O)CN(C(=O)Cc5ccccc5)C[C@@H]34)cc2)cc1	none
CO[C@@H]1CN(C)C(=O)c2ccc(NC(C)=O)cc2OC[C@H](C)N(Cc2cccnc2)C[C@H]1C	none
CC(C)CC#Cc1ccc([C@H]2[C@H](CO)N3C(=O)CN(C(=O)c4cccc(F)c4)C[C@@H]23)cc1	DUX4 txn inh -38
CC(C)NC(=O)N(C)C[C@H]1OCc2ccccc2-c2ccccc2C(=O)N([C@@H](C)CO)C[C@H]1C	none
Cc1ccc(S(=O)(=O)N2CC[C@H]3[C@@H](CO)N(C)c4ccc(-c5ccc(C#N)cc5)cc4[C@H]32)cc1	none
COCC(=O)N(C)C[C@H]1Oc2cc(C#CC(C)(C)O)ccc2S(=O)(=O)N([C@@H](C)CO)C[C@H]1C	none
C[C@@H]1CN([C@@H](C)CO)C(=O)c2c(c3ccccc3n2C)-c2ccccc2CO[C@@H]1CN(C)S(=O)(=O)c1ccc(C#N)cc1	none
C[C@@H]1CN([C@H](C)CO)C(=O)c2c(c3ccccc3n2C)-c2ccccc2CO[C@H]1CN(C)S(=O)(=O)c1ccc(F)cc1	DUX4 txn inh -29
CC(C)CC#Cc1ccc([C@H]2[C@H]3CN(C(=O)c4cccc(F)c4)CC(=O)N3[C@H]2CO)cc1	none
COCC(=O)Nc1ccc2c(c1)C(=O)N(C)[C@@H]1CC[C@@H](CC(=O)O)O[C@@H]1CO2	none
COc1ccc(C(=O)N2C[C@H]3[C@@H](c4ccccc42)[C@@H](CO)N3Cc2ccccc2)cc1	none
CCC(=O)N1C[C@H](C)[C@@H](OC)CN(C)C(=O)c2cc(NC(=O)NC3CCCC3)ccc2OC[C@H]1C	none
OC[C@@H]1[C@H](c2ccc(C#Cc3ccccc3)cc2)[C@@H]2CN(CC3CCOCC3)CCCCN12	none
CCCC#Cc1ccc([C@H]2[C@H](CO)N3C(=O)CN(C(=O)Nc4cccc(F)c4)C[C@@H]23)cc1	DUX4 txn inh -69
CN(C)C(=O)c1cccc(-c2ccc(C3[C@H]4CNC[C@@H]3N4S(=O)(=O)c3ccc(Cl)cc3)cc2)c1 (some centres undefined)	none
OC[C@H]1[C@H](c2ccc(C#Cc3ccccc3F)cc2)[C@@H]2CN(CC3CCOCC3)CCCCN12	DUX4 txn inh -13
C[C@@H]1CN([C@H](C)CO)C(=O)c2c(c3ccccc3n2C)-c2ccccc2CO[C@@H]1CN(C)S(=O)(=O)c1ccc(C(F)(F)F)cc1	none
CO[C@H]1CN(C)C(=O)c2ccc(NC(C)=O)cc2OC[C@@H](C)N(Cc2cccnc2)C[C@@H]1C	none
COc1ccc2c3c([nH]c2c1)[C@H](CO)N(CC1CC1)CC31CN(C(=O)NC2CCCC2)C1	none
CCCN(C)C[C@H]1OCCCC[C@H](C)Oc2ccc(NS(=O)(=O)c3ccc(C)cc3)cc2C(=O)N([C@H](C)CO)C[C@H]1C	none
O=C(C[C@@H]1C[C@H]2c3cc(NC(=O)Cc4ccncc4)ccc3O[C@H]2[C@H](CO)O1)NCc1cc(F)ccc1F	none
C/C=C/c1ccc([C@H]2[C@@H](CO)N(c3nc(C)c(C)s3)[C@@H]2CNCC(C)C)cc1	none
C[C@@H]1CN([C@H](C)CO)C(=O)c2c(c3ccccc3n2C)-c2ccccc2CO[C@H]1CN(C)S(=O)(=O)c1cccc(C#N)c1	none
COc1ccc2c3c(n(C)c2c1)[C@H](CO)N(C)CC31CN(C(=O)C2CCC2)C1	none
COc1ccc(S(=O)(=O)N2[C@@H]3CNC[C@H]2C3c2ccc(-c3cccc(OC)c3)cc2)cc1 (some centres undefined)	none
CO[C@H]1CN(C)C(=O)c2ccc(NS(C)(=O)=O)cc2OC[C@@H](C)N(C(=O)C2CCCCC2)C[C@@H]1C	none
CS(=O)(=O)N1CCCCN2[C@@H](CO)[C@H](c3ccc(C4=CCCC4)cc3)[C@@H]2C1	none
O=C1CNC[C@H]2[C@@H](c3ccc(C#CC4CCCCC4)cc3)[C@H](CO)N12	none
CO[C@@H]1CN(C)C(=O)c2ccc(NC(=O)c3nc4ccccc4s3)cc2OC[C@@H](C)N(Cc2cccnc2)C[C@H]1C	DUX4 txn inh -65
C[C@@H]1CN([C@H](C)CO)C(=O)c2cc(NC(=O)Nc3cccc4ccccc34)ccc2O[C@@H]1CN(C)S(=O)(=O)c1cccs1	none
O=C(C[C@H]1C[C@H]2c3cc(NC(=O)Nc4ccccc4)ccc3O[C@H]2[C@H](CO)O1)NCc1ccccc1	none
Cc1ccc(S(=O)(=O)N(C)C[C@@H]2OCc3ccccc3-c3c(n(C)c4ccccc34)C(=O)N([C@H](C)CO)C[C@H]2C)cc1	none
COc1cccc(NC(=O)N2C[C@H](O)COC[C@@H]3O[C@H](CC(=O)NCc4ccccc4F)CC[C@H]32)c1	none
CC(C)CC#Cc1cnc2c(c1)C(=O)N([C@H](C)CO)C[C@@H](C)[C@@H](CN(C)Cc1cccc(F)c1)O2	none
CCCNC(=O)[C@@H]1[C@@H](CO)[C@@H]2Cn3c(ccc(-c4cccc(OC)c4)c3=O)[C@@H]2N1Cc1nccs1	none
COc1ccc2c3c(n(C)c2c1)[C@@H](CO)N(CC1CC1)CC31CN(C(=O)c2ccccc2)C1	DUX4 txn inh -32
CC(=O)N1[C@@H]2CN(S(=O)(=O)c3cccc(C)c3)c3ccccc3[C@@H]2[C@@H]1CO	none
O=C(CN1CCOCC1)N[C@H]1CC[C@@H](CCn2cc(C3CC3)nn2)O[C@H]1CO	none
O=C(Nc1cccc(F)c1)N1CC(=O)N2[C@H](CO)[C@@H](c3ccc(C#CCC4CCCC4)cc3)[C@@H]2C1	none
O=C(NC1CCCC1)N1CCCCN2[C@@H](CO)[C@H](c3ccc(-c4ccccc4)cc3)[C@@H]2C1	none
C[C@@H]1CCCCO[C@@H](CN(C)C(=O)Nc2cccc3ccccc23)[C@@H](C)CN([C@H](C)CO)C(=O)c2cc(N(C)C)ccc2O1	none
OC[C@@H]1[C@H](c2ccc(C#Cc3ccccc3F)cc2)[C@H]2CN(CC3CCOCC3)CCCCN12	DUX4 txn inh -21
CC(=O)N(C)C[C@@H]1OCc2ccccc2-c2c(n(C)c3ccccc23)C(=O)N([C@H](C)CO)C[C@@H]1C	none
CC(=O)N1CC(=O)N2[C@H](CO)[C@H](c3ccc(C#Cc4cccnc4)cc3)[C@@H]2C1	DUX4 txn inh -11
C[C@H]1CN([C@@H](C)CO)C(=O)c2c(c3ccccc3n2C)-c2ccccc2CO[C@@H]1CN(C)S(=O)(=O)c1ccc([N+](=O)[O-])cc1	none
CCNC(=O)[C@H]1[C@H](CO)[C@H]2Cn3c(ccc(C4=CCCCC4)c3=O)[C@H]2N1Cc1ccc2c(c1)OCO2	none
